Most compounds without a hit are left out; they make up all but 1.1% or so of the library.
RE007 growth inh = qHTS Assay for Inhibitors of the HIV-1 protein Vpr; S. pombe RE007 Vpr strain, BacTiter-Glo ATP luminescence, 24 h; 0.21% of 360,000 active; Potency, µM (doses to about 92.2 µM), for inactives: top-dose activity change, negative = less growth, most hits filed as inhibitors; active = well fitted falling curve with a large enough effect; inconclusive = small, poorly fitted or top-dose-only effect; inactive = no such curve, though single readings can be large or run the other way; also: % is scaled to controls: 0 for no effect and ±100 for the full control effect; nearly all actives have a fitted effect of over 50% in size
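Fission yeast RE007 carrying one integrated HIV-1 vpr copy, seeded at OD 0.01 in PMG+AL medium with 23 nL pinned compound. Grown 24 h at 30 degrees; viability read by BacTiter-Glo luminescence after 5 min.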
LmPK inhibitor = qHTS Assay for Inhibitors of Leishmania Mexicana Pyruvate Kinase (LmPK); Potency, µM (doses to about 57.5 µM), for the others: at the highest dose activity change, negative = inhibition, most hits filed as inhibitors; AID 1721, 2009; purified LmPK, Kinase-Glo ATP luminescence, 1 h; 0.37% of 290,000 active; also: % is scaled to controls: 0 for no effect and ±100 for the full control effect
Target sequence (Q27686 whole entry, looked up): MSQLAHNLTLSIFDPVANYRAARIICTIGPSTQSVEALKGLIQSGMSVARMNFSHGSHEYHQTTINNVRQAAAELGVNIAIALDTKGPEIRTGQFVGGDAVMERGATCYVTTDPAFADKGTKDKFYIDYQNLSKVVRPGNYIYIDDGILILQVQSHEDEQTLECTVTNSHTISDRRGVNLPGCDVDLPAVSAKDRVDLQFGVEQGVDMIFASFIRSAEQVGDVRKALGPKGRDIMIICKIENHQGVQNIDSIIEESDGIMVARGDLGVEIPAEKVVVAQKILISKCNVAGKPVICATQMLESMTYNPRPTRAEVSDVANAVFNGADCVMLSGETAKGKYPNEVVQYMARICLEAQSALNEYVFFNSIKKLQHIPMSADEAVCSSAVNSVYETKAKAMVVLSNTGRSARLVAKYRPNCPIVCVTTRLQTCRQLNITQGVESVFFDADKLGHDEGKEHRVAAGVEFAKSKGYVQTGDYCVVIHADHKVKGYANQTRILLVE
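In 50 mM imidazole pH 7.2 with 7 mM MgCl2, LmPK (0.1 nM) turned over PEP (0.5 mM) and ADP (0.1 mM) for 1 h at room temperature. Luciferase read-out of ATP.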
TbPYK inhibitor = qHTS of Trypanosoma Brucei Inhibitors; 0.12% of 410,000 active; pyruvate kinase (Trypanosoma brucei), Q57TT1; Potency, µM (top dose mostly 76.8 µM), for the others: at the top dose activity, negative = inhibition, most hits filed as inhibitors; TbPYK enzyme, Kinase-Glo Plus ATP luminescence, 45 min; AID 624173, 2012; also: % is scaled to controls: 0 for no effect and ±100 for the full control effect; nearly all actives have a fitted effect of over 50% in size
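Activity of T. brucei pyruvate kinase was followed by Kinase-Glo Plus luminescence after the enzyme reacted 45 min at room temperature with 130 uM ADP (final) and substrate. Test compounds were added before ADP at multiple concentrations.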
FBPA Giardia inh = qHTS Assay for Inhibitors of Fructose-1,6-bisphosphate Aldolase from Giardia Lamblia. A8B2U2. purified Giardia FBPA. Potency, µM (top dose mostly 59.6 µM), inactives show at the highest dose activity, negative = inhibition, actives largely listed as inhibitors. 0.71% of 290,000 active; also: % is scaled to controls: 0 for no effect and ±100 for the full control effect; nearly all actives have a fitted effect of over 55% in size
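40 nM FBPA preincubated 10 min at RT with compound (up to 57.5 uM final), then substrate plus GAPDH/TPI/NAD/arsenate coupling and diaphorase/resazurin added. Fluorescence read after 20 min at RT, 525/598 nm.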
SARS PLpro yeast = qHTS of Yeast-based Assay for SARS-CoV PLP | S. cerevisiae expressing SARS-CoV PLpro, growth rescue | Potency, µM (doses to about 32.9 µM), for inactives: top-dose activity, positive = growth rescue, usual class: activators | 0.19% of 330,000 active | AID 485353, 2010; calls by dose curve; also: 0% is about no effect; nearly all actives have a fitted effect of over 55% in size
* marks the source's active call; other numbers are inactive results; ? = inconclusive; nt = no result given; ! = not confirmed by another sample. Unless noted, calls follow the shape of the dose curve; as a rule, active = well fitted curve in the direction sought with a large enough effect; inconclusive = small, poorly fitted or top-dose-only effect, or another doubt; inactive = no such curve, though single readings can be large; an effect the other way counts as inactive or inconclusive. Potency is read from the fitted curve at half-maximal effect.

SMILES	RE007 growth inh	LmPK inhibitor	TbPYK inhibitor	FBPA Giardia inh	SARS PLpro yeast
CCCCCCCCCCCCCCCC[n+]1ccccc1	16µM*!	nt	0%	8%	nt
CCOc1ccc2oc(=O)cc(CN3CCN(C(=O)c4ccc(Cl)cc4)CC3)c2c1	nt	nt	4%	nt	nt
S=c1[nH]nc(-c2ccco2)n1-c1ccc(Cl)cc1	4%	18µM*	?	1%	0%
CCOC(=O)c1c(NS(=O)(=O)c2ccc(Br)cc2)sc2c1CCC2	9%	nt	28µM*	nt	nt
O=C1c2cccc3cccc(c23)C(=O)C1(O)O	4%	nt	7.1µM*	nt	nt
O=C(O)c1ccc(N2C(=O)CC(N3CCN(c4ccc(Cl)cc4)CC3)C2=O)cc1 (stereo unspecified)	-1%	-6%	-11%	-9%	0%
COC(=O)C1CCN(C2CC(=O)N(c3cc(C)cc(C)c3)C2=O)CC1 (stereo unspecified)	35µM*	2%	3%	1%	-5%
O=C1CC(N2CCC(c3nc4ccccc4o3)CC2)C(=O)N1c1cc(Cl)cc(Cl)c1 (stereo unspecified)	28µM*	17%	-14%	-5%	-56%
Fc1ccccc1-c1nc(-c2ccccc2)no1	?	11µM*	-12%	4%	2%
S=c1[nH]nc(-c2cccc(Cl)c2)n1Cc1ccccc1	4%	?	?	1%	3%
CC(=NNc1nc2ccccc2s1)c1ncccn1	?	nt	2%	nt	nt
COc1cc(OC)c(C2Nc3cccc4cccc(c34)N2)c(OC)c1	-8%	0%	2%	-19%	-3%
NS(=O)(=O)c1ccc(CCNC/C=C/c2ccccc2)cc1	-6%	-4%	-4%	?	9%
COc1ccc(C(=O)NNC(=O)c2ccccn2)cc1	10µM*	1.3µM*	?	-7%	-73%
CC(SC(=S)N1CCOCC1)C(=O)O (stereo unspecified)	-10%	0%	-2%	22%	-4%
CCOc1ccc(NC(=O)CC2C(=O)N(c3ccc(F)cc3)C(=O)N2Cc2ccc(OC)c(OC)c2)cc1 (stereo unspecified)	nt	nt	2%	nt	nt
COC1(C(F)(F)F)NC(=O)N(c2ccc(F)cc2)C1=O (stereo unspecified)	nt	nt	0%	nt	nt
O=C(O)c1ccnc(C(=O)O)c1	8%	3%	2%	1.8µM*	1%
N/C(=N\OC(=O)c1ccccc1Cl)c1ccccn1	?	7.1µM*	?	-1%	-18%
Cc1c(NC(=O)Cc2ccc(Cl)cc2)cccc1-c1nc2cccnc2s1	nt	nt	-3%	nt	nt
O=C(CCN1CCc2ccccc2CC1)c1ccc2c(c1)OCCO2	7.1µM*	-6%	?	2%	-36%
COc1cccc(N2C(=O)CC(N3CCC(c4nc5ccccc5[nH]4)CC3)C2=O)c1 (stereo unspecified)	35µM*	-4%	-6%	11%	-40%
COc1cccc(OC)c1-c1cc(C(=O)NC2(C(=O)O)C3CC4CC(C3)CC2C4)nn1-c1ccnc2cc(Cl)ccc12 (stereo unspecified)	nt	nt	-9%	nt	nt
CC(C)(C)c1cc(NCCCn2ccnc2)n2ncc(-c3ccc(Cl)cc3)c2n1	22µM*	1%	-3%	1%	-20%
Cc1ccc(N2C(=O)C3C4C=CC(CNC(=S)Nc5ccc(Cl)cc5)(O4)C3C2=O)cc1 (stereo unspecified)	22µM*	3%	-19%	0%	-88%
SMILES	RE007 growth inh	LmPK inhibitor	TbPYK inhibitor	FBPA Giardia inh	SARS PLpro yeast
C=CCOc1ccc2ccccc2c1/C=N/O	32µM*	2%	4%	-1%	-13%
COc1ccc(C(=O)Nc2ccccc2C(=O)N/N=C/c2ccncc2)cc1OC	8.9µM*	14µM*	-29%	-1%	-7%
O=C(Nc1ccccc1C(=O)N/N=C/c1ccc(O)cc1)c1ccccc1	?	14µM*	-23%	-9%	-4%
Cc1csc2nc(COC(=O)c3ccc(NC(=O)c4ccccc4Br)cc3)cc(=O)n12	nt	nt	0%	nt	nt
COc1cc(/C=C2\CC/C(=C\c3cc(OC)c(O)c(OC)c3)C2=O)cc(OC)c1O	5%	0%	?	1.6µM*	4%
CN(C)c1ccc(N/C=C/C(=O)c2ccco2)cc1	-23%	7.1µM*	?	?	6%
CCN1/C(=N\N)c2cccc3cccc1c23	-22%	-12%	-24%	10µM*	-2%
O=C(CCN1CCCCC1)c1ccc2c(c1)OCO2	7.9µM*	2%	-6%	-1%	-18%
CC(C)Oc1ccc(C(=O)Nc2c(C(=O)Nc3cccc(F)c3)oc3ccccc23)cc1	nt	nt	0%	nt	nt
COc1ccc(NC(=S)N2CCCC2)cc1	-1%	2%	-22%	-10%	5%
CCc1nnc(SCc2ccc(F)cc2Cl)c2cc3sc(C)cc3n12	nt	nt	-2%	nt	nt
CC1=C/C(=C(\c2cc(C)c(O)c(Br)c2)c2ccccc2S(=O)(=O)O)C=C(Br)C1=O	?	7.9µM*	?	?	-12%
Nc1ccc2c(c1)C(=O)C(=O)c1ccccc1-2	25µM*	?	?	?	-44%
CCCc1c(O)nc(SC2CC(=O)N(c3ccc(OC)cc3)C2=O)[nH]c1=O (stereo unspecified)	-11%	-1%	2%	-16%	-1%
CCOc1ccc(C(=O)Nc2cc(C)ccn2)cc1	40µM*	?	?	-1%	-14%
O=C1c2ccccc2C(=O)C1c1ccc2ccccc2n1	-13%	14µM*	1%	0%	-7%
Cc1ccc(C)c(NC(=S)N(CCc2ccncc2)C(C)C)c1	-13%	8%	2%	0%	-2%
COc1ccc(/C(C#N)=C/c2ccccn2)cc1	nt	8.9µM*	-4%	0%	-1%
Cc1ccc(N2C(=O)C3C4C=CC(CNC(=S)Nc5cccc(Cl)c5)(O4)C3C2=O)cc1 (stereo unspecified)	10µM*	2%	-4%	2%	-79%
COc1ccc(C(=O)O/N=C(\N)c2ccccn2)cc1	?	13µM*	10µM*	5%	-12%
CN(C)c1ccc(N/C=C/C(=O)c2ccc(F)cc2)cc1	-19%	14µM*	?	-30%	-8%
COc1ccc(C)cc1NC(=O)C(NS(=O)(=O)c1cccs1)c1ccccc1 (stereo unspecified)	nt	nt	3%	nt	nt
CC(C)=O	nt	nt	7%	nt	nt
Cc1cc(C(=O)c2ccccc2)cc(C)c1O	6%	nt	7%	nt	nt
CCCCOc1ccc(C(=O)Nc2cccc(C)n2)cc1	-23%	?	-11%	-2%	-11%
O=C1C(=Cc2ccc(Cl)cc2)CCc2ccccc21	-19%	nt	?	nt	nt
